{"source": "the supplement of paper PMC7724964"}
{"target": "NR5A2 297-541 Hormone_recep (domain begin residue: 297, domain end residue: 541), O00482", "sequence (O00482 whole entry, the tested form may be a part)": "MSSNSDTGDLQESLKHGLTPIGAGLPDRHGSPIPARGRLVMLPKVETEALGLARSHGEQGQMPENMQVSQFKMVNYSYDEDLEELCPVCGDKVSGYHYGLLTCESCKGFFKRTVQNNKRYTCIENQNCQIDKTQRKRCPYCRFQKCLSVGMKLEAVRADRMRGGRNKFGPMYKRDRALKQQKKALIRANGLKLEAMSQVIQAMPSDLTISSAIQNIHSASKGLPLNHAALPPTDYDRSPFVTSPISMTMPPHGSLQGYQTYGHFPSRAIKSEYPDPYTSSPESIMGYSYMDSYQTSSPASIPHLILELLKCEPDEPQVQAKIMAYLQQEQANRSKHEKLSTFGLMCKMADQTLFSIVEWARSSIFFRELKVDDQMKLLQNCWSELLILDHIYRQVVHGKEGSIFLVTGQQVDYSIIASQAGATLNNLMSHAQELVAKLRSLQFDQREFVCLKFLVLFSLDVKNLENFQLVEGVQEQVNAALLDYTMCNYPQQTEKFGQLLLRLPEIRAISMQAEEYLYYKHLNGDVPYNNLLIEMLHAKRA", "test": "phage ELISA signal ratio (GST-PRM binding over GST background); higher = stronger binding of peptide-phage to the PRM", "outline": "(§1)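 An M13 phage library with randomized hexadecapeptides on the gene-8 major coat protein, each peptide lacking cysteine and flanked by glycine, was selected for five rounds against human peptide recognition domains fused to the C-terminus of glutathione S-transferase (GST) and expressed in 96-well plates. Approximately 48 clones from rounds 4 and 5 went to phage ELISA. The reported value is the ELISA signal on the GST-domain fusion over the signal on GST alone, and positive clones were sequenced.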"}
{"binder": "QQAQPRWWSMVLQHEW", "phage ELISA signal ratio": 4.92}
{"target": "T1, NR4A2 327-598 Hormone_recep (domain begin residue: 327, domain end residue: 598), P43354", "T1 chain": "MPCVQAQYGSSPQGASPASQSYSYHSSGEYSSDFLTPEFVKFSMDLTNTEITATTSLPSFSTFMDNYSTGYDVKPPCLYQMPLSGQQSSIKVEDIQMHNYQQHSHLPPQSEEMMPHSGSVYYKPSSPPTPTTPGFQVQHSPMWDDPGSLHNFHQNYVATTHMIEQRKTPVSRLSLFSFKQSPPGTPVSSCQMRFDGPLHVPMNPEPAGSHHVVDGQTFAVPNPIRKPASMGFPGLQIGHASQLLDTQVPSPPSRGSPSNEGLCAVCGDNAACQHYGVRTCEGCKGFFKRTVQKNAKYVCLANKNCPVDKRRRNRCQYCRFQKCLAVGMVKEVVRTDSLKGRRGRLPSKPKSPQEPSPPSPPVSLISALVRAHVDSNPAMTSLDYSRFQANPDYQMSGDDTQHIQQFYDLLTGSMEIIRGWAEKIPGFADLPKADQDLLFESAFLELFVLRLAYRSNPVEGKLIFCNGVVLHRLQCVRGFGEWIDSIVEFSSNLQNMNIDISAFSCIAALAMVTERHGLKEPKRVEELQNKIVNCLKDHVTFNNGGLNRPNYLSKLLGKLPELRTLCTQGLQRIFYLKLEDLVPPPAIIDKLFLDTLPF", "test": "phage ELISA signal ratio (GST-PRM binding over GST background); higher = stronger binding of peptide-phage to the PRM", "outline": "as §1"}
{"binder": "LNDSEQWFTWAYKYVD", "phage ELISA signal ratio": 9.75}
{"binder": "QWSVEPWWHEMVIQGI", "phage ELISA signal ratio": 24.1}
{"target": "NXF1 565-619 TAP_C (domain begin residue: 565, domain end residue: 619)", "test": "phage ELISA signal ratio (GST-PRM binding over GST background); higher = stronger binding of peptide-phage to the PRM", "outline": "as §1"}
{"binder": "YPIEQFSFDIWDQMVE", "phage ELISA signal ratio": 12}
{"binder": "VVQIEGFDFQWKPEWF", "phage ELISA signal ratio": 13.2}
{"binder": "GIPYPDFNWENISTLV", "phage ELISA signal ratio": 6.41}
{"binder": "EIEEFSFTWQPEWEVR", "phage ELISA signal ratio": 8.54}
{"target": "T2, NR4A3 356-626 Hormone_recep (domain begin residue: 356, domain end residue: 626), Q92570", "T2 chain": "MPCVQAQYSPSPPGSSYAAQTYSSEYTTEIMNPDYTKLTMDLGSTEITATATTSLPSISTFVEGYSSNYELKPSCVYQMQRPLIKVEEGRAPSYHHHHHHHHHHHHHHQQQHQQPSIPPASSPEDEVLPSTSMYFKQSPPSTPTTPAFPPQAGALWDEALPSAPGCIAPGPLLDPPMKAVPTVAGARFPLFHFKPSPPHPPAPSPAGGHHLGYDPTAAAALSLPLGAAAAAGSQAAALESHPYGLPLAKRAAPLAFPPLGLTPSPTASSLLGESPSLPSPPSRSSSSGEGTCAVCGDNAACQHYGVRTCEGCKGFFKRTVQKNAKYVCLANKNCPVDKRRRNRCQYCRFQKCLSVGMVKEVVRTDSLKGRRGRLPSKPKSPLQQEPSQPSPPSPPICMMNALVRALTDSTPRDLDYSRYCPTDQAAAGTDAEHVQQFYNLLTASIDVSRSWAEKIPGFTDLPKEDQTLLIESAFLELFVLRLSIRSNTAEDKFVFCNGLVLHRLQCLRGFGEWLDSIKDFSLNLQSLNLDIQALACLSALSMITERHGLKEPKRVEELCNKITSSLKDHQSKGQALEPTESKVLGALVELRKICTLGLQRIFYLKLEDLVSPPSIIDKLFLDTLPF", "test": "phage ELISA signal ratio (GST-PRM binding over GST background); higher = stronger binding of peptide-phage to the PRM", "outline": "as §1"}
{"binder": "QQEPWWWMDWDFQQAE", "phage ELISA signal ratio": 4.47}
{"target": "NXF1 203-359 LRR_1 (domain begin residue: 203, domain end residue: 359)", "test": "phage ELISA signal ratio (GST-PRM binding over GST background); higher = stronger binding of peptide-phage to the PRM", "outline": "as §1"}
{"binder": "FEELWLKHTAVSKTTE", "phage ELISA signal ratio": 32.5}
{"binder": "PNFEDYWRTAEQWHQP", "phage ELISA signal ratio": 25.4}
{"target": "T3, NXT1 1-140 NTF2 (domain begin residue: 1, domain end residue: 140), Q9UKK6", "T3 chain": "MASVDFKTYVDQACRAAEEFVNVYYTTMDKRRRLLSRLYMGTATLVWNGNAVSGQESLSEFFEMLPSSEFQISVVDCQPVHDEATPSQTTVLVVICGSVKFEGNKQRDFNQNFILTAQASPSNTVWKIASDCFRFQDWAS", "test": "phage ELISA signal ratio (GST-PRM binding over GST background); higher = stronger binding of peptide-phage to the PRM", "outline": "as §1"}
{"binder": "EQKQTDSFYWIWQHLD", "phage ELISA signal ratio": 3.56}
{"target": "T4, NR1H4 256-474 Hormone_recep (domain begin residue: 256, domain end residue: 474), Q96RI1", "T4 chain": "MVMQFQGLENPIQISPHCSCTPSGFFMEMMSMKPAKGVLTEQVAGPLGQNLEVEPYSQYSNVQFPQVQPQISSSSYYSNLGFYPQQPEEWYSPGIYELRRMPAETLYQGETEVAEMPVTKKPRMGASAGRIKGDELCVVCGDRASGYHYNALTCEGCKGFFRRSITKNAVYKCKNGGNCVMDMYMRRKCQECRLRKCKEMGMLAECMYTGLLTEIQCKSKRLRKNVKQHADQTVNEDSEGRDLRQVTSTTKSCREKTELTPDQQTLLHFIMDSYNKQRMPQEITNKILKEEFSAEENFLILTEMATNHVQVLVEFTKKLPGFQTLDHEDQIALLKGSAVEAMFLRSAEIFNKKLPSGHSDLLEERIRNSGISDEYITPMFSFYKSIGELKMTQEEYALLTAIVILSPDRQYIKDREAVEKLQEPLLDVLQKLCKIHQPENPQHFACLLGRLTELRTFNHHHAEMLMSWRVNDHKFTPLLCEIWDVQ", "test": "phage ELISA signal ratio (GST-PRM binding over GST background); higher = stronger binding of peptide-phage to the PRM", "outline": "as §1"}
{"binder": "WQEWLDYTVESQYTLV", "phage ELISA signal ratio": 7.27}
{"target": "T5, NUP98 730-880 Nucleoporin2 (domain begin residue: 730, domain end residue: 880), P52948", "T5 chain": "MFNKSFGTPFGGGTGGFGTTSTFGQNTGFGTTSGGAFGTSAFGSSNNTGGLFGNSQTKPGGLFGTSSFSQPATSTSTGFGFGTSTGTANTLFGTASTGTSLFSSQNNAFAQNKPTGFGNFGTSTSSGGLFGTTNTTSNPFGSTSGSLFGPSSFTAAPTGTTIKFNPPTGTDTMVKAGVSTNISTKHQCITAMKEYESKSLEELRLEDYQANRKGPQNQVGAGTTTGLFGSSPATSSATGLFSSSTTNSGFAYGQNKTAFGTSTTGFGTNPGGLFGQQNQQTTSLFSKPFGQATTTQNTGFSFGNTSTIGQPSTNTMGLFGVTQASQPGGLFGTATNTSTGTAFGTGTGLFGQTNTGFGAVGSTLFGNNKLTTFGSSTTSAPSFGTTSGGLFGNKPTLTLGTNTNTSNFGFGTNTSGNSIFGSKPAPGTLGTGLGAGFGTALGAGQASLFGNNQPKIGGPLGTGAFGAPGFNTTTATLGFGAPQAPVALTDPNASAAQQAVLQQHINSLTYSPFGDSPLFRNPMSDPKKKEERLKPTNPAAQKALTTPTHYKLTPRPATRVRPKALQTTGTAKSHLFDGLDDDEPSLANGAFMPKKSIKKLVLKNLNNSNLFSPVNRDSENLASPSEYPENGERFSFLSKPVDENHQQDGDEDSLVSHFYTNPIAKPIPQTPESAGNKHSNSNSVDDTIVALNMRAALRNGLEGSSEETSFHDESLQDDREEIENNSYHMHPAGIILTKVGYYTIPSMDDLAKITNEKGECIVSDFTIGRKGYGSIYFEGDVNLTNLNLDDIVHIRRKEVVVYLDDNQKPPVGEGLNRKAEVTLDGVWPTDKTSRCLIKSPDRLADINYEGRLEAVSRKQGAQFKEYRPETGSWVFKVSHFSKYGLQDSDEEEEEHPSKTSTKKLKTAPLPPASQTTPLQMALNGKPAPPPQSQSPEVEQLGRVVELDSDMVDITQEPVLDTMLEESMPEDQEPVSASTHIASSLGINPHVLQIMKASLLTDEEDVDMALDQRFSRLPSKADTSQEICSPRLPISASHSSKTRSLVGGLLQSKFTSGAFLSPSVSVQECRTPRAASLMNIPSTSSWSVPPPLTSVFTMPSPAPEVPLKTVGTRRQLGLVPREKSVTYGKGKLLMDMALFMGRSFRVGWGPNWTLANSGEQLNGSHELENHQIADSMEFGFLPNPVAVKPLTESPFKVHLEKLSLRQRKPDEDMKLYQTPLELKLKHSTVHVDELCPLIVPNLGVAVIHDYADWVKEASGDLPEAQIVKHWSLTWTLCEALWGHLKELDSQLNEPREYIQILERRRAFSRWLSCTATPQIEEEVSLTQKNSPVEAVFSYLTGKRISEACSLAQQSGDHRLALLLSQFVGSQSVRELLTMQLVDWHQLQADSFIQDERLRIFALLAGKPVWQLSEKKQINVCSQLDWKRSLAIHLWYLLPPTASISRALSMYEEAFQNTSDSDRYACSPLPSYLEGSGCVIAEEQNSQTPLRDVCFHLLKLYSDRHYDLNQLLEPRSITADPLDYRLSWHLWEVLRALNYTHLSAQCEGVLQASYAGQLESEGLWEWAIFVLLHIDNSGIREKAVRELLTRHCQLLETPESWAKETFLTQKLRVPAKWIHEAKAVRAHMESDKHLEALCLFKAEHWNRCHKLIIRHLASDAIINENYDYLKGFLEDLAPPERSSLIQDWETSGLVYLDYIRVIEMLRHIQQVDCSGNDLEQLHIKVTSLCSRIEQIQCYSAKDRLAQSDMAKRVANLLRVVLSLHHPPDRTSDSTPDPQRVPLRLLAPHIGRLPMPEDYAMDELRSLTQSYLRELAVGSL", "test": "phage ELISA signal ratio (GST-PRM binding over GST background); higher = stronger binding of peptide-phage to the PRM", "outline": "as §1"}
{"binder": "MWEPELYDDFHEAVTY", "phage ELISA signal ratio": 18.1}
{"target": "T6, NR1H3 204-447 Hormone_recep (domain begin residue: 204, domain end residue: 447), Q13133", "T6 chain": "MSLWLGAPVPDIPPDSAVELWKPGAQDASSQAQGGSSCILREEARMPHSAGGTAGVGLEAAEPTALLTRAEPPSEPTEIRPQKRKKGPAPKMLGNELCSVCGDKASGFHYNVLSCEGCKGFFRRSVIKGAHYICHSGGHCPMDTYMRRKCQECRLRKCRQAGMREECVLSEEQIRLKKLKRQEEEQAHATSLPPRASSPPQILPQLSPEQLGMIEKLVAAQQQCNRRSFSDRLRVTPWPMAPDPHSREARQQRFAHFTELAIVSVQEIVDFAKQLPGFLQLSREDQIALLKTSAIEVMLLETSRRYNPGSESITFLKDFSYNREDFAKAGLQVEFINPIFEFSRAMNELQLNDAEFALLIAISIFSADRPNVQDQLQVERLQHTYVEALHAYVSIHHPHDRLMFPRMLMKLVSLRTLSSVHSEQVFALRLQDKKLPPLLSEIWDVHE", "test": "phage ELISA signal ratio (GST-PRM binding over GST background); higher = stronger binding of peptide-phage to the PRM", "outline": "as §1"}
{"binder": "EMLLDQQMWEWVQAMS", "phage ELISA signal ratio": 26.9}
